Laboratory results taken from PubChem BioAssay (NCATS).
Records with an inconclusive call do not appear. Active and inactive are the calls of the source. Unless noted, calls follow the shape of the dose curve; as a rule, active = well fitted curve in the direction sought with a large enough effect; inconclusive = small, poorly fitted or top-dose-only effect, or another doubt; inactive = no such curve, though single readings can be large; an effect the other way counts as inactive or inconclusive.

Tests used:
[1] = target: Lysosomal acid glucosylceramidase (Homo sapiens) (UniProt P04062); assay: Glucocerebrosidase-p2 (AID 348; in the data active = potency below about 10 µM; also: potency is read from the fitted curve at half-maximal effect); conditions: purified GBA, blue fluorogenic substrate, 40 min
Summary of the method: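 Normal human glucocerebrosidase (0.2 nM) with blue fluorogenic substrate (80 uM final) in citrate/phosphate pH 5.9 with 10mM sodium taurocholate, 0.01% tween-20; 40 min RT, NaOH/glycine stop; fluorescence Ex 365/Em 440; AC50 from a titration from 0.6 nM upwards.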

[2] = AP1 Signaling Pathway (AID 357; active = well fitted curve in either direction with a large enough effect, not every such curve was filed as active;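 also: ME-180 reporter cells stimulated with EGF at its EC50 level; % is scaled to controls: 0 for no effect and ±100 for the full control effect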); conditions: ME-180 AP-1-bla reporter, EGF-induced, beta-lactamase ratio, 5 h; at 7.69 µM (top of the series) unless noted
Summary of the method: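 First, ME-180 AP-1-bla cells were cultured overnight at 37 °C in low-serum Opti-MEM. Next, titrated compounds with EC50 EGF were incubated 5 hours. Finally, CCF4 was added for 2.5 hours and the 460/530 nm ratio recorded.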

[3] = target: Cytochrome P450 1A2 (Homo sapiens) (UniProt P05177); assay: p450-cyp1a2 (AID 410; calls by dose curve; also: potency is read from the fitted curve at half-maximal effect;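 as to activity change, negative = inhibition: -100% = full effect of reference inhibitor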); conditions: recombinant CYP1A2, luciferin-ME demethylation, luminescence; series mostly up to 57 µM
Summary of the method: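 20nM CYP1A2, 100uM Luciferin-ME (=Km), 100mM KPO4; cpd 10 min RT; +NADPH regen, 60 min RT; stop/detect 20 min; luminescence. Normalized to furafylline 57 uM = full inhibition.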

[4] = NFAT Signaling Pathway (AID 444; active = well fitted curve in either direction with a large enough effect, not every such curve was filed as active;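 also: carbachol stimulus at about its EC50 of 1 µM final; % is scaled to controls: 0 for no effect and ±100 for the full control effect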); conditions: Jurkat NFAT-bla M1, carbachol, beta-lactamase ratio, 5 h; at 7.69 µM (top of the series) unless noted
Summary of the method: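 Jurkat cells with NFAT-driven β-lactamase reporter and co-expressed M1 receptor, stimulated with carbachol (final 1 uM, ~EC50), compound titration, 5 h at 37 °C. CCF4 loaded 1 h at RT; 460/530 nm ratio gave %activity and AC50.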

[5] = Stat Signaling Pathway (AID 446; active = well fitted curve in either direction with a large enough effect, not every such curve was filed as active;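 also: ME-180 cervical cancer cells given 40 pM IL-6 alongside compound; SIE-controlled beta-lactamase reporter measured as 460/530 nm FRET emission ratio; % is scaled to controls: 0 for no effect and ±100 for the full control effect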); conditions: ME-180 (cervical carcinoma) SIE beta-lactamase reporter, IL-6 stimulated, 5 h; at 7.69 µM (top of the series) unless noted
Summary of the method: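 Compound effects on IL-6-induced STAT reporter activity were measured in ME-180 cells. After overnight culture, cells were co-treated with 40 pM IL-6 for 5 hrs before beta-lactamase substrate loading at room temperature.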

[6] = target: Glucocorticoid receptor (Homo sapiens) (UniProt P04150); assay: GR-GFP Redistribution (AID 450;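 active = compounds whose dose series gives a full or clear partial fitted curve of increased nuclear translocation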; also: potency is read from the fitted curve at half-maximal effect); conditions: U2OS GR-GFP nuclear translocation, laser cytometry, 2 h
[7] = target: Glucocorticoid receptor (Homo sapiens) (UniProt P04150); assay: GR-EFC Redistribution (AID 451; calls by dose curve; also: potency is read from the fitted curve at half-maximal effect); conditions: CHO-K1 GR-EFC translocation, beta-gal luminescence, 2 h
Summary of the method: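 CHO-K1 cells expressing nuclear EA and GR-ED fragments of b-gal; compounds titrated up to 46 uM final, 2 h at 37 C. GR nuclear translocation read as complemented b-gal luminescence after 1 h RT detection.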

[8] = target: Mitogen-activated protein kinase 10 (Mus musculus) (UniProt Q61831); assay: JNK3 AlphaScreen Assay (AID 530; active = well fitted curve in either direction with a large enough effect, not every such curve was filed as active;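 also: kinase came from lysate of stimulated human HepG2 cells; signal reports phosphorylation of biotinylated GST-cJun 1-79 at Ser73 with 10 µM ATP; % is scaled to controls: 0 for no effect and ±100 for the full control effect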); conditions: JNK3 lysate, c-Jun phosphorylation; series mostly up to 57.1 µM
Summary of the method: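 HepG2 lysate (IL-1b/TNFa pre-activated) + biotin-GST-cJun 1-79 + anti-pSer73 cJun; cpd titration, 15 min RT; ATP 10 uM start; Tris pH 7.6, MgCl2, DTT, vanadate; beads in EDTA buffer; AlphaScreen.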

[9] = target: 3',5'-cyclic-AMP phosphodiesterase 4B (Homo sapiens) (UniProt Q07343); assay: qHTS Assay for Inhibitors of PDE-IV (AID 607; active = well fitted activation curve with a large enough effect in the main read-out, with a control signal flat, not every such curve was filed as active; also: % of control where 0% means no effect); conditions: HEK293 ACTOne CNG channel cells, membrane potential fluorescence; series mostly up to 22.9 µM
Summary of the method: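 ACTOne HEK293 cells carry a modified cAMP-gated CNG channel and express endogenous PDE4; plated 1000 cells/well, compounds up to 22.9 uM final. Membrane-potential dye fluorescence (ex 535/em 590) was read; parental cells received 10 uM forskolin + 100 uM RO 20-1724.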

[10] = target: Cytochrome P450 3A4 (Homo sapiens) (UniProt P08684); assay: qHTS Assay for Inhibitors and Substrates of Cytochrome P450 3A4 (AID 884); conditions: recombinant CYP3A4, Luciferin-PPXE luminescence; series mostly up to 57.1 µM; also: nearly all actives have a fitted effect of over 50% in size; also: potency is read from the fitted curve at half-maximal effect
Summary of the method: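 Luminescent readout of luciferin produced by CYP3A4 (20 nM) dealkylation of Luciferin-PPXE, 25 uM (its KM). NADPH-driven reaction ran 60 min at RT after 10 min compound preincubation; data scaled to 57 uM ketoconazole as 100% inhibition.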

[11] = target: Cytochrome P450 3A4 (Homo sapiens) (UniProt P08684); assay: qHTS Assay for Activators of Cytochrome P450 3A4 (AID 885); conditions: recombinant CYP3A4, Luciferin-PPXE luminescence, 60 min; series mostly up to 57.1 µM; also: nearly all actives have a fitted effect of over 65% in size; also: potency is read from the fitted curve at half-maximal effect
Summary of the method: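 CYP3A4 activity: Luciferin-PPXE O-dealkylation, 25uM substrate, 200mM KPO4, RT throughout. Read-out is luciferase luminescence; higher values reflect activation.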

[12] = qHTS Assay for Lipid Storage Modulators (AID 1519; calls by dose curve); conditions: Drosophila S3 cells, BODIPY lipid droplet/cell ratio, laser cytometry, cells loaded with oleic acid; for activity change, negative = inhibition: at 57.5 µM (top of the series)
Summary of the method: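 Cells seeded at 5,000 per well were treated with compounds over a concentration series and loaded with oleic acid (400 uM, as added). Lipid droplet fluorescence (488 nm excitation, 500-530 nm channel) was read by laser-scanning cytometry and normalized to 20 uM Triacsin C.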

[13] = target: Dual specificity protein kinase CLK4 (Homo sapiens) (UniProt Q9HAZ1); assay: qHTS Assay for Inhibitors of CDC-like Kinase 4 (Kinase-Glo Assay) (AID 1770); conditions: recombinant Clk4, Kinase-Glo ATP depletion luminescence; series mostly up to 66.7 µM; also: nearly all actives have a fitted effect of over 65% in size; also: potency is read from the fitted curve at half-maximal effect
Summary of the method: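 Luminescent ATP-depletion read-out (Kinase-Glo) after 4.5 h room-temperature reaction of Clk4 (25 nM final) with RS peptide (100 uM) and ATP (1 uM), pH 7.5 Tris buffer with MgCl2 and DTT.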

[14] = target: Dual specificity protein kinase CLK4 (Homo sapiens) (UniProt Q9HAZ1); assay: qHTS Assay for Inhibitors of CDC-like Kinase 4 (ADP-Glo Assay) (AID 1771); conditions: recombinant CLK4, ADP-Glo luminescence; series mostly up to 80 µM; also: nearly all actives have a fitted effect of over 70% in size; also: potency is read from the fitted curve at half-maximal effect
Summary of the method: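 25 nM Clk4, 100 uM RS peptide, 1 uM ATP (final); 2 mM MgCl2, 0.5 mM EGTA, 2.5 mM DTT, 0.01% Triton X-100; 1 hr RT. ADP-Glo readout: ATP depletion 45 min, conversion/luciferase 30 min, luminescence.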

[15] = target: Dual specificity protein kinase CLK4 (Homo sapiens) (UniProt Q9HAZ1); assay: qHTS Assay for Inhibitors of CDC-like Kinase 4 (ADP-FP Assay) (AID 1795); conditions: Transcreener ADP fluorescence polarization; series mostly up to 50 µM; also: nearly all actives have a fitted effect of over 60% in size; also: potency is read from the fitted curve at half-maximal effect
Summary of the method: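 Kinase activity was measured as ADP production using Transcreener orange tracer (4 nM) and ADP antibody (1 ug/mL) fluorescence polarization, with ADP calculated from a calibration curve. The 1 h reaction contained 6.25 nM Clk4, 1 uM ATP and 100 uM RS peptide at pH 7.5 with Mg2+.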

[16] = target: Ubiquitin carboxyl-terminal hydrolase 1 (Homo sapiens) (UniProt O94782); assay: Inhibitors of USP1/UAF1: Pilot qHTS (AID 504865); conditions: purified USP1/UAF1, Ub-rhodamine cleavage fluorescence; series mostly up to 54.9 µM;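 also: rhodamine fluorescence freed from ubiquitin-rhodamine substrate followed over time; top concentration of the series differs between compounds; % is scaled to controls: 0 for no effect and ±100 for the full control effect; nearly all actives have a fitted effect of over 35% in size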
Summary of the method: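 Deubiquitinase activity followed as kinetic rhodamine fluorescence release from 150 nM Ub-Rho. 1 nM USP1/UAF1 with compound, after 15 min room-temperature preincubation, in HEPES pH 7.8 buffer containing TCEP, EDTA, BSA and Tween-20.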

[17] = Primary qHTS for small molecule stabilizers of the endoplasmic reticulum resident proteome: Secreted ER Calcium Modulated Protein (SERCaMP) assay (AID 1508630); conditions: SH-SY5Y GLuc-SERCaMP (Gaussia luciferase released on ER calcium loss) secretion, thapsigargin, luminescence; series mostly up to 38.4 µM; also: % is scaled to controls: 0 for no effect and ±100 for the full control effect
Summary of the method: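 The SH-SY5Y reporter protocol was run at 3 concentrations up to 38.3 uM (primary) or 11 concentrations (follow-up): 16 h compound, 100 nM thapsigargin for 4 h, then extracellular luciferase luminescence.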

[18] = measured here: cell count channel max response
[19] = measured here: lipid channel max response

Cytochrome P450 1A2 (Homo sapiens), sequence (P05177 whole entry, looked up): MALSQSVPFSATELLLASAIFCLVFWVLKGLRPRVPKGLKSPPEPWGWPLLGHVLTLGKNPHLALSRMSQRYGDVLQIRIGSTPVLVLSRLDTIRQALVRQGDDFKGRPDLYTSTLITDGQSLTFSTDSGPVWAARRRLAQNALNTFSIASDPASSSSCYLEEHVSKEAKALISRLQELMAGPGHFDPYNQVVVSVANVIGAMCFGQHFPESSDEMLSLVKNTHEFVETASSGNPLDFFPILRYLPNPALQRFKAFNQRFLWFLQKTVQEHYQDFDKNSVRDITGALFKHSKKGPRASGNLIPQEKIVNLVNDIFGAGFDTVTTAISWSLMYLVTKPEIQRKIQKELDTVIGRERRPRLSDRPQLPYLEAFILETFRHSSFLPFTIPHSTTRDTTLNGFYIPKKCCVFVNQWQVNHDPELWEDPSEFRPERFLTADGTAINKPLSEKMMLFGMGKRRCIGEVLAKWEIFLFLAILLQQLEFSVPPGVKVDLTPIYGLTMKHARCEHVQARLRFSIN
Cytochrome P450 3A4 (Homo sapiens), sequence (P08684 whole entry, looked up): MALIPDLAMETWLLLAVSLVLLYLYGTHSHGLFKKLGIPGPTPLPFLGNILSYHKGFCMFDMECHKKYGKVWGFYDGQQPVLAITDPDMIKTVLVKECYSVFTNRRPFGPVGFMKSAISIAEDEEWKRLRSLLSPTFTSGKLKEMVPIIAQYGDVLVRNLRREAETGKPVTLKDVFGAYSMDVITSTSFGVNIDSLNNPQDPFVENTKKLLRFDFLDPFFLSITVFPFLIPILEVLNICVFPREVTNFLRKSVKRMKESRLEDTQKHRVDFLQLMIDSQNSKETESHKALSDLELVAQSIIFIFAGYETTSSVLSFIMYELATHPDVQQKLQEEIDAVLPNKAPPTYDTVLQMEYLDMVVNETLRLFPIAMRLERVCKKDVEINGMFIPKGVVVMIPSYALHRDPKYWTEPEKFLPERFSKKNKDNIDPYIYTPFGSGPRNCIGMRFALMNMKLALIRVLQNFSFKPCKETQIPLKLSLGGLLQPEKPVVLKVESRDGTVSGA
3',5'-cyclic-AMP phosphodiesterase 4B (Homo sapiens), sequence (Q07343 whole entry, looked up): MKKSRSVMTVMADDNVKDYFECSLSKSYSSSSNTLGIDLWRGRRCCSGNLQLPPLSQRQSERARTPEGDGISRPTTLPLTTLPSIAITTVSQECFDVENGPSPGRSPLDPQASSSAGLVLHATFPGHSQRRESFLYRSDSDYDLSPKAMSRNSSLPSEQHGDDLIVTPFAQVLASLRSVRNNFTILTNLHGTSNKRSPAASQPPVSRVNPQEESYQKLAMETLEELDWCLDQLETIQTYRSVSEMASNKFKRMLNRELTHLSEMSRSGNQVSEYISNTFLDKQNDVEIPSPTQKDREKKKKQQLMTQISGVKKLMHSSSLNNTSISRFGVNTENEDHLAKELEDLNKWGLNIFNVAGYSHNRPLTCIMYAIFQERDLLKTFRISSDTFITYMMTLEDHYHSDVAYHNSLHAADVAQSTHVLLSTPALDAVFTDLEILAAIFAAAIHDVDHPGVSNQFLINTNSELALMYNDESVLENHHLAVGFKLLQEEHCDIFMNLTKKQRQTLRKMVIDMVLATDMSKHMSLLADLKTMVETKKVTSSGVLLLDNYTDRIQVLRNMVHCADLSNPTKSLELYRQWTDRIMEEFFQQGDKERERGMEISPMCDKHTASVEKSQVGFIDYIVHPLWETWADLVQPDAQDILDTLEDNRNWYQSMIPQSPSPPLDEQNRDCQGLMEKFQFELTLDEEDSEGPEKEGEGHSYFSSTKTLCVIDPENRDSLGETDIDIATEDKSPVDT
Glucocorticoid receptor (Homo sapiens), sequence (P04150 whole entry, looked up, the tested form may be a part): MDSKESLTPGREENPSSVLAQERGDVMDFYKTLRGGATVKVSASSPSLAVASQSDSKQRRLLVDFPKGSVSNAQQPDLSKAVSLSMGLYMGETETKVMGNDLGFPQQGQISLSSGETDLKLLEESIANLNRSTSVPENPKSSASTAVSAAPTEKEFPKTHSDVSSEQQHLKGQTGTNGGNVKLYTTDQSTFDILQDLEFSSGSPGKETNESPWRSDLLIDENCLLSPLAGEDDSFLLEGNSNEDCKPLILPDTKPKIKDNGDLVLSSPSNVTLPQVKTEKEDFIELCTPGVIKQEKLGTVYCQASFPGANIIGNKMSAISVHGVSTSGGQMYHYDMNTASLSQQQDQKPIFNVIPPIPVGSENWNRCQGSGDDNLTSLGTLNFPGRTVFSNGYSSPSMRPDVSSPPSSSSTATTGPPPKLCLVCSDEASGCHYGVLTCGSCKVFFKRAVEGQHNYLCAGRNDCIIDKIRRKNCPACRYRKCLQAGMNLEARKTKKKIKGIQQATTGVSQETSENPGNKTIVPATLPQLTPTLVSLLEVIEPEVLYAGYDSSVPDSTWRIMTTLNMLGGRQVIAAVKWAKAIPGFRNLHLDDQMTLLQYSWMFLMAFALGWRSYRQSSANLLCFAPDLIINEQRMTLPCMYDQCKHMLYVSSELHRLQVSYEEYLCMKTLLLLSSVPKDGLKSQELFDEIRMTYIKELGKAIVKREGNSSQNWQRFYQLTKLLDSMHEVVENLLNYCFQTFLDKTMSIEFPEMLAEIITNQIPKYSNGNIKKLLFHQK
Dual specificity protein kinase CLK4 (Homo sapiens), sequence (Q9HAZ1 whole entry, looked up): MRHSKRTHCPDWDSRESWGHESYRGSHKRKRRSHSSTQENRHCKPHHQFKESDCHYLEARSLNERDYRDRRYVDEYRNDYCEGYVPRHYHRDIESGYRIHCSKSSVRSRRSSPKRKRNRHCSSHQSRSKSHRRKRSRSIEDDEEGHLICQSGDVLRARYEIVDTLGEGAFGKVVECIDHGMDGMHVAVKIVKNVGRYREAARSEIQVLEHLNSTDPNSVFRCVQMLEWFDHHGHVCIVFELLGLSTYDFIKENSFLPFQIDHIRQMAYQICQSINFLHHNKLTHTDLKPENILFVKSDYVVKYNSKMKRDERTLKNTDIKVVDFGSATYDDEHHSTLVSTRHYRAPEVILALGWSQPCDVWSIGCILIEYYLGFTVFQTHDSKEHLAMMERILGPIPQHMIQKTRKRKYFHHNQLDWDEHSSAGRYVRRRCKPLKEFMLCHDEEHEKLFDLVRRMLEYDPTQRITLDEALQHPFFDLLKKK
Lysosomal acid glucosylceramidase (Homo sapiens), sequence (P04062 whole entry, looked up): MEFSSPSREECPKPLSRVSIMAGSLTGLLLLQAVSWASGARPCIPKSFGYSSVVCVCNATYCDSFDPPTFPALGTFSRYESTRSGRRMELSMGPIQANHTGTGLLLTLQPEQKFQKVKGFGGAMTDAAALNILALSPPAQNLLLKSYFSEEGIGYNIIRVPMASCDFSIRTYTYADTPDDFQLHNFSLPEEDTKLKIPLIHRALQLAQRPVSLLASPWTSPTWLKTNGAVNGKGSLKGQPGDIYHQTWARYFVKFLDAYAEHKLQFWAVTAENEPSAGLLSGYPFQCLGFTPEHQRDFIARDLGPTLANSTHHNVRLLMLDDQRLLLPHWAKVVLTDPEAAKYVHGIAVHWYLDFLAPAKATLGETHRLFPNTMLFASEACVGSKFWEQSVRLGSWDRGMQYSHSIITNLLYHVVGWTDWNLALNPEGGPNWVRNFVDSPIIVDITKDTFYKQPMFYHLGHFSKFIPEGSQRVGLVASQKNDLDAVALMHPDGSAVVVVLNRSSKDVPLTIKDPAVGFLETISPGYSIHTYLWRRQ
Ubiquitin carboxyl-terminal hydrolase 1 (Homo sapiens), sequence (O94782 whole entry, looked up): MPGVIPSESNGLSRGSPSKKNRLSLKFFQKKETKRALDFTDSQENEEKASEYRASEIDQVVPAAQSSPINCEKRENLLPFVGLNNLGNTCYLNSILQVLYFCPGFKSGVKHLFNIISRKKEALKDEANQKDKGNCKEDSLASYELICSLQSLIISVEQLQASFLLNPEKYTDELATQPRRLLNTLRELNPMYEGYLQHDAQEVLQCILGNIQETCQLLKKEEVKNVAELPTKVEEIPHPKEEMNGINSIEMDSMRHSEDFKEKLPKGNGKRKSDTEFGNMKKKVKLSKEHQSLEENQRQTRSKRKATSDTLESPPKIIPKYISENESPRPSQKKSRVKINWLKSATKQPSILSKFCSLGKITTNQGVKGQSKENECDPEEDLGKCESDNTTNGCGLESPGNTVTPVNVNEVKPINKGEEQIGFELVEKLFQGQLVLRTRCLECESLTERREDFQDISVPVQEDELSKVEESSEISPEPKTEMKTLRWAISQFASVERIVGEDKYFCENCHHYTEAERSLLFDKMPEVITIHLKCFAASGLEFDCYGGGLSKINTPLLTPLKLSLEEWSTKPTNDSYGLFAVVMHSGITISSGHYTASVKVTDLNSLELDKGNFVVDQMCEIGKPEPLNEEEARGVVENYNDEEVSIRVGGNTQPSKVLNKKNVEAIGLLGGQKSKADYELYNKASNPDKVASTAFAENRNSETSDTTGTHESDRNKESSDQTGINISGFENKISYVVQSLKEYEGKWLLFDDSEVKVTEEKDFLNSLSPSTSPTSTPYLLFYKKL

Row | SMILES | Potency [1] | activity change, negative = inhibition [2] | Potency [3] | activity change, negative = inhibition [4] | activity, negative = inhibition [5] | Potency [6] | Potency [7] | outcome [8] | Potency [9] | Potency [10] | Potency [11] | activity change, negative = inhibition [12] | max response [12, 18] | max response [12, 19] | Potency [13] | Potency [14] | Potency [15] | Potency [16] | Potency [17]
1 | Cn1c(=O)c(-c2cccc(C#N)c2)nc2cnc(Oc3ccccc3)nc21 | > 11.4 µM (inactive) | -13.9% (inactive) | 1.58 µM (active) | -0.708% (inactive) | 1.85% (inactive) | > 9.22 µM (inactive) | > 46 µM (inactive) | inactive | inactive | inactive | 3.16 µM (active) | -3.03% (inactive) | 16.1% | 12.2% | inactive | inactive | inactive | inactive | inactive
2 | CN1CCN(c2ncc3nc(-c4cc(F)cc(F)c4)c(=O)n(C)c3n2)CC1 | > 11.4 µM (inactive) | 11.2% (inactive) | 5.01 µM (active) | 5.17% (inactive) | 12.7% (inactive) | > 9.22 µM (inactive) | > 46 µM (inactive) | inactive | inactive | – | – | 4.65% (inactive) | 14.2% | 19.8% | inactive | inactive | inactive | – | inactive
3 | COc1ccc(-n2c(=O)c(-c3cccs3)nc3cnc(OC)nc32)cc1 | > 11.4 µM (inactive) | -22.9% (inactive) | 5.01 µM (active) | -2.37% (inactive) | -2.82% (inactive) | > 9.22 µM (inactive) | > 46 µM (inactive) | inactive | – | 7.94 µM (active) | inactive | 3.59% (inactive) | 12.4% | 13.8% | inactive | inactive | inactive | inactive | inactive
4 | COc1ccc(Oc2ncc3nc(C)c(=O)n(-c4ccccc4)c3n2)cc1 | > 11.4 µM (inactive) | -15.8% (inactive) | 7.94 µM (active) | -10.3% (inactive) | -5.69% (inactive) | > 9.22 µM (inactive) | > 46 µM (inactive) | inactive | inactive | 5.01 µM (active) | – | 6.06% (inactive) | 10.7% | 17.1% | inactive | inactive | inactive | inactive | inactive
5 | COc1ccc(Oc2ncc3nc(C)c(=O)n(C[C@H]4CCCO4)c3n2)cc1 | > 11.4 µM (inactive) | -5.04% (inactive) | 12.6 µM (active) | 1.62% (inactive) | -14.8% (inactive) | > 9.22 µM (inactive) | > 46 µM (inactive) | inactive | inactive | 3.98 µM (active) | inactive | -2.24% (inactive) | -3.75% | -4.08% | inactive | inactive | inactive | inactive | inactive
6 | Cc1cnc(CNc2ncncc2-c2c(C)noc2C)cn1 | > 11.4 µM (inactive) | 5.13% (inactive) | inactive | 1.67% (inactive) | -8% (inactive) | > 46 µM (inactive) | > 46 µM (inactive) | inactive | inactive | – | inactive | 5.43% (inactive) | 31% | 35% | inactive | inactive | inactive | – | inactive
7 | COc1ccc(-n2c(=O)c(-c3cccs3)nc3cnc(N4CCOCC4)nc32)cc1 | > 11.4 µM (inactive) | 0.656% (inactive) | 12.6 µM (active) | -15.7% (inactive) | – | > 9.22 µM (inactive) | > 46 µM (inactive) | inactive | inactive | – | inactive | 5.16% (inactive) | 28.1% | 27.2% | inactive | inactive | inactive | inactive | inactive
8 | CN(C)c1ncnc2ccc(-c3cccnc3)cc12 | > 11.4 µM (inactive) | -15% (inactive) | 0.2 µM (active) | – | 9.76% (inactive) | > 46 µM (inactive) | > 46 µM (inactive) | inactive | inactive | – | inactive | 3.37% (inactive) | 4.52% | 7.15% | 7.94 µM (active) | 7.08 µM (active) | 12.6 µM (active) | inactive | inactive
